These results are taken from PubChem BioAssay (Tox21).

Results filed as inconclusive are left out. Where a call stands in place of a potency, no number is given. Active and inactive are the calls of the source. Calls come from the whole dose curve; as a rule, active = well fitted cell-killing curve with a large enough effect in the repeat runs; inconclusive = weak or mixed curves, or effect the other way; inactive = flat fitted curve, though single readings scatter.

The nature of the assay: qHTS RealTime-Glo MT Cell Viability Assay in HepG2 cells - 0 hour (AID 1224889). Note: nearly all actives have a fitted effect of over 50% in size. As to conditions: RealTime-Glo luminescence; series mostly up to 76.8 µM; activity change, negative = cytotoxicity: at the top concentration. In a few lines:
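HepG2 cells were seeded at 600 cells/well together with NanoLuc luciferase and a cell-permeant prosubstrate, preincubated 5 h at 37 C/5% CO2, then pin-dosed with compounds in DMSO. Nonlytic luminescence from viable cells was read at each time point.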
As to `CC1=CCC(C(C)(C)O)CC1` (centres undefined), the Potency entry is “inactive”.

In the case of `Nc1ncn([C@@H]2O[C@H](CO)[C@@H](O)[C@H]2O)c(=O)n1`, the Potency result is “inactive”.

Regarding `CCOC(=O)C(C#N)=C(c1ccccc1)c1ccccc1`, the Potency entry is “inactive”.

Turning to `CCC(C)(O)CCCC(C)C` (centres undefined), the Potency entry was “inactive”.

Take `CCCCNS(=O)(=O)c1ccccc1`: the Potency entry is “inactive”.

With `CC(C)CC(C)(O)C#CC(C)(O)CC(C)C` (centres undefined), the Potency result was “inactive”.

Turning to `c1ccc2c(c1)c1cccc3ccc4cccc2c4c31`, the Potency result was “inactive”.

As to `O=C(/C=C/c1ccccc1)OCc1ccccc1`, the Potency entry is “inactive”.

Turning to `CC(C)(C)NC(=O)[C@H]1CC[C@H]2[C@@H]3CC[C@H]4NC(=O)C=C[C@]4(C)[C@H]3CC[C@]12C`, the “activity change, negative = cytotoxicity” value is -29.8% [at 35.3 µM] (inactive).

For the molecule `CCCc1c(OCCCCc2nn[nH]n2)ccc(C(C)=O)c1O`, the Potency result is “inactive”.

For the molecule `CCCCCCCCCCCO`, the Potency result was “inactive”.

Regarding `COc1ccc(OC)c(C(O)CNC(=O)CN)c1` (centres undefined), the Potency entry was “inactive”.

As for `COC(=O)Nc1nc2ccc(S(=O)c3ccccc3)cc2[nH]1` (centres undefined), the Potency result is “inactive”.

For the molecule `Cc1ncc[nH]1`, the Potency result is “inactive”.

As for `Cc1ccc(C(=O)c2cc(O)c(O)c([N+](=O)[O-])c2)cc1`, the “activity change, negative = cytotoxicity” value was -14.8% [at 35.3 µM] (inactive).

Regarding `CN1C(C(=O)Nc2ccccn2)=C(O)c2ccccc2S1(=O)=O`, the Potency entry was “inactive”.

Regarding `Cc1c(OCC(F)(F)F)ccnc1CS(=O)c1nc2ccccc2[nH]1` (centres undefined), the Potency entry was “inactive”.

With `Nc1ccc(Nc2ccccc2)cc1`, the Potency entry is “inactive”.

Take `COc1cc([C@@H]2c3cc4c(cc3[C@H](O)[C@H]3COC(=O)[C@H]23)OCO4)cc(OC)c1OC`: the Potency result is “inactive”.

As for `CC(C)OC=O`, the Potency result was “inactive”.

Consider `OC(CCl)CCl`, for which the Potency entry was “inactive”.

Turning to `CC(C)OB(OC(C)C)OC(C)C`, the Potency result is “inactive”.

As to `C[Si](C)(C)O[Si](C)(C)C`, the Potency entry was “inactive”.

For `c1cc(-c2ccncc2)ccn1`, the “activity change, negative = cytotoxicity” value is 0.93% (inactive).

Consider `NNc1ccc(C(=O)O)cc1`, for which the Potency entry was “inactive”.

On to `O=C(OCc1ccccc1)c1ccccc1O`, for which the Potency entry was “inactive”.

Turning to `NC=O`, the Potency entry was “inactive”.

Take `Cc1cc2nc3c(=O)[nH]c(=O)nc-3n(C[C@H](O)[C@H](O)[C@H](O)CO)c2cc1C`: the Potency result was “inactive”.

Take `Nc1ncnc2nc[nH]c12`: the Potency result was “inactive”.

Take `CC(CCC(=O)O)(c1ccc(O)cc1)c1ccc(O)cc1`: the Potency result is “inactive”.

In the case of `C=C(C)C1CC=C(C)CC1` (centres undefined), the Potency result is “inactive”.

Turning to `Cc1[nH]c(=O)c(C#N)cc1-c1ccncc1`, the Potency result was “inactive”.

For `O=C(c1ccccc1)c1ccc(O)cc1O`, the Potency entry was “inactive”.

`CCCCCCCCCC(=O)OC`: the Potency result was “inactive”.

Turning to `Cc1cccc(C(=O)O)c1`, the Potency result was “inactive”.

Consider `c1ccc(Nc2ccccc2)cc1`, for which the Potency result is “inactive”.

Turning to `CCCC(=O)O`, the Potency entry is “inactive”.

`O=[N+]([O-])c1ccc2c(c1)Cc1ccccc1-2`: the Potency result is “inactive”.

With `OCCO`, the Potency entry was “inactive”.
